From PubChem
The entries come from a sample that favours hits as a whole.
L3MBTL1 inh – inhibitors of human L3MBTL1. Q9Y468. AlphaScreen L3MBTL1–H3K9me1 peptide binding. Potency, µM (doses to about 57.1 µM), most hits filed as inhibitors. hit rate 0.66% among 230,000. AID 485360; note: nearly all actives have a fitted effect of over 60% in size
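First, the protein-peptide complex forms for 30 min at room temperature (L3MBTL1 50 nM, biotinylated H3K9me1 peptide 75 nM). Next, compounds are pin-transferred and incubated 30 min. Finally, AlphaScreen beads are added and read after 30 min.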
KDM4E inh – inhibitors of human JMJD2E histone demethylase. hit rate 1.6% among 230,000. Potency, µM (highest dose often 57.1 µM), usual class: inhibitors. B2RXH2. AID 2147. JMJD2E catalytic domain, FDH-coupled NADH fluorescence (FDH is formaldehyde dehydrogenase); note: nearly all actives have a fitted effect of over 50% in size
RECQ1 inh-1 – RECQ1 (human) helicase inhibition. P46063. RECQ1 DNA unwinding, red fluorescence kinetic read. Potency, µM (doses to about 57.3 µM), most hits filed as inhibitors. hit rate 0.54% among 240,000. AID 2549; note: nearly all actives have a fitted effect of over 30% in size
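RECQ1T1 50 nM; forked duplex (20 bp + 30-nt ss tails) 200 nM, ATP 2 mM final; pH 8.0, 2 mM MgCl2, 2.5 ug/ml poly(dI-dC); 15 min compound preincubation; discontinuous kinetic read over 2 h at RT.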
BLM helicase inh – inhibitors of human Bloom syndrome helicase BLM; recombinant BLM DNA unwinding, fluorescence dequenching; Potency, µM (doses to about 56.1 µM), hits mostly inhibitors; hit rate 0.2% among 350,000; AID 2528; note: nearly all actives have a fitted effect of over 35% in size
APEX1 inh – blocks human APE1 abasic DNA cleavage; P27695; recombinant APE1, TAMRA/BHQ-2 abasic DNA cleavage fluorescence; Potency, µM (series often up to 65.8 µM), most hits filed as inhibitors; hit rate 0.35% among 350,000; note: nearly all actives have a fitted effect of over 55% in size
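Step 1: APE1 (0.75 nM) with compound, 15 min RT. Step 2: add 50 nM fluorophore/quencher THF duplex. Step 3: three fluorescence reads 60 s apart (525/598 nm); read 3 minus read 1 = reaction progress.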
TDP1 inh – inhibitors of human tyrosyl-DNA phosphodiesterase TDP1; Potency, µM (titrated, usually from 130 µM), hits mostly inhibitors; AID 485290; hit rate 0.28% among 350,000; recombinant TDP1, AlphaScreen DNA substrate cleavage; note: nearly all actives have a fitted effect of over 40% in size
Target sequence (Q9NUW8 whole entry, looked up): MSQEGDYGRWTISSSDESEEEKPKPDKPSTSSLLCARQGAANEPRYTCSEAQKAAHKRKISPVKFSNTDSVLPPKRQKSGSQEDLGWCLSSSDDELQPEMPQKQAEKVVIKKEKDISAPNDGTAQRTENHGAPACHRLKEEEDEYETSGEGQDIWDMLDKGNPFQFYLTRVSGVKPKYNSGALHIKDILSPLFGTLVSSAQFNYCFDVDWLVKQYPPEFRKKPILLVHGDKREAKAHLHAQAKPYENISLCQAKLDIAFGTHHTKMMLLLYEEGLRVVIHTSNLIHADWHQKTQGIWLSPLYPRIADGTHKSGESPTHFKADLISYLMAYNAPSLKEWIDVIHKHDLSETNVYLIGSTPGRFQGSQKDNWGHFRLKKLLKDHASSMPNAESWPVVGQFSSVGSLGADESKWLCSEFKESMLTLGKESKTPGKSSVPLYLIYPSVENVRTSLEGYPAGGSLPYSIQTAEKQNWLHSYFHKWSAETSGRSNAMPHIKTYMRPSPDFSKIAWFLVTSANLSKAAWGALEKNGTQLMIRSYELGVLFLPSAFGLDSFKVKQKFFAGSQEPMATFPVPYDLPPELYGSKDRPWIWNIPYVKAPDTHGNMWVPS
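E. coli-derived human Tdp1, 1 nM final. Cpd preinc 15 min RT; substrate 15 nM final, 5 min RT; AS bead mix 10 ug/ml final, 10 min RT. Signal loss = tyrosine-FITC cleavage. No-enzyme wells = max signal.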
RECQ1 conf – confirmation of human RECQ1 helicase inhibitors. shares compounds with RECQ1 inh-1. RECQ1 helicase DNA unwinding, fluorescence. Potency, µM (highest dose often 229 µM), usual class: inhibitors. hit rate 28% among 610; note: nearly all actives have a fitted effect of over 45% in size
ADP FP counter – ADP displacement flagged in RECQ1 inhibitor counter-screen; shares compounds with RECQ1 inh-1; Potency, µM (doses to about 228 µM), actives largely listed as inhibitors; ADP fluorescence polarization displacement counterscreen; hit rate 27% among 530; note: nearly all actives have a fitted effect of over 45% in size
RECQ1 inh-2 – blocks human RECQ1 DNA unwinding; recombinant RECQ1 DNA unwinding, red fluorescence; hit rate 15% among 1,100; Potency, µM (top dose mostly 119 µM), most hits filed as inhibitors; shares compounds with RECQ1 inh-1; note: nearly all actives have a fitted effect of over 50% in size
Large screens that a line does not name were inactive (follow-up assays come after a bar, where shown). Unless noted, calls come from the whole dose curve; as a rule, active = well fitted curve in the direction sought with a large enough effect; inconclusive = small, poorly fitted or top-dose-only effect, or another doubt; inactive = no such curve, though single readings can be large; an effect the other way counts as inactive or inconclusive.

CC(C)C(=O)Nc1nc2c(ncn2[C@H]2CC(O)[C@@H](CO)O2)c(=O)[nH]1 (stereo not given in full)	none (no result: L3MBTL1 inh, KDM4E inh, RECQ1 inh-1, BLM helicase inh, APEX1 inh)
O=C(Nc1ccccc1)c1cn(-c2ccccc2)nc1-c1ccccc1	none (no result: L3MBTL1 inh, KDM4E inh, RECQ1 inh-1, APEX1 inh)
CCOc1ccc(/C=N/NC(=O)c2cc(-c3ccco3)nc3ccccc23)cc1	KDM4E inh inconclusive
O=C(N/N=C/c1ccc(O)c(O)c1)c1ccc(CSc2cccc3cccnc23)cc1	KDM4E inh inconclusive, RECQ1 inh-1 11µM (no result: L3MBTL1 inh) | RECQ1 conf inactive | ADP FP counter inactive
CCc1cc(C(=O)c2ccc(OC)cc2)c(NC(=O)CN2CCCC2)s1	KDM4E inh inconclusive
COc1ccc(NC(=O)c2ccc(OCc3c(C)noc3C)c(OC)c2)cn1	none | RECQ1 conf inactive | ADP FP counter 112µM
Cc1ccc(N2C(=O)C3C(C2=O)C(C(=O)c2ccc(Cl)cc2)N2CCCC32)cc1 (stereo not given)	KDM4E inh inconclusive, RECQ1 inh-1 25µM (no result: L3MBTL1 inh) | RECQ1 inh-2 inactive
COc1ccc(NC(=O)CCNS(=O)(=O)c2ccc3c(c2)CCC(=O)N3)cc1	none | RECQ1 conf inactive | ADP FP counter inconclusive
CC1CCCC(C)N1C(=O)C1CCCCC1 (stereo not given)	RECQ1 inh-1 inconclusive
Brc1ccc(-c2cn3nc4c(nc3n2)CCCC4)cc1	KDM4E inh inconclusive (no result: L3MBTL1 inh)
O=C(O)/C(=C\c1cccs1)Sc1nnc(-c2ccc(F)cc2)o1	none
O=C(NCc1ccccn1)C1CCN(S(=O)(=O)c2cc(Cl)ccc2Cl)CC1	RECQ1 inh-1 inconclusive (no result: L3MBTL1 inh) | RECQ1 inh-2 inactive
Nc1[nH]n2c(=O)cc(-c3ccccc3)nc2c1N=Nc1ccccc1	none
CCC(/C=C1\Sc2ccc(OC)cc2N1CCO)=C\c1sc2ccc(OC)cc2[n+]1CCO	L3MBTL1 inh inconclusive, RECQ1 inh-1 13µM, BLM helicase inh inconclusive, APEX1 inh inconclusive | RECQ1 inh-2 45µM
Cc1ccc(C(=O)c2cc([N+](=O)[O-])ccc2N2CCCCC2)c(C)c1	RECQ1 inh-1 1.6µM | RECQ1 inh-2 inactive
COc1cc(/C=C2\SC(=S)N(NC(=O)c3ccc(O)c(OC)c3)C2=O)ccc1O	none (no result: L3MBTL1 inh, KDM4E inh, RECQ1 inh-1, TDP1 inh)
Cc1cccc(NC(=O)c2ccc3snnc3c2)c1C	none (no result: L3MBTL1 inh, KDM4E inh, RECQ1 inh-1, APEX1 inh)
O=C(CC1SC(N2CCCCC2)=NC1=O)Nc1cccc(C(=O)Nc2ncccc2O)c1 (stereo not given)	none (no result: KDM4E inh, RECQ1 inh-1, BLM helicase inh, TDP1 inh)
Oc1ccccc1N1CCN(c2nc(-c3cccs3)nc3ccccc23)CC1	none (no result: L3MBTL1 inh)
COc1cc(/C=C2\SC(=S)N(NC(=O)c3ccncc3)C2=O)ccc1O	RECQ1 inh-1 14µM, APEX1 inh inconclusive | RECQ1 conf 50µM | ADP FP counter inactive
O=C1C(C2=NC(c3ccccn3)C3C(=O)N(c4ccc(OC(F)(F)F)cc4)C(=O)C23)=C(O)c2ccccc21 (stereo not given)	none (no result: TDP1 inh)
CC(C)OC(=O)/C(C#N)=C/c1ccc(-c2ccc(SC(F)F)cc2)o1	KDM4E inh inconclusive
COC(=O)c1sc2cccc(F)c2c1S(=O)(=O)NCc1ccc(F)cc1	none (no result: L3MBTL1 inh, KDM4E inh, RECQ1 inh-1, APEX1 inh)
CSc1ccc(/C=C(/Sc2nnc(-c3ccccc3)o2)C(=O)O)cc1	KDM4E inh inconclusive | RECQ1 conf inactive | ADP FP counter inactive
O=C(O)c1cc([N+](=O)[O-])ccc1N1CCCCC1	none
O=C(/C=C/c1ccco1)N(Cc1ccc(F)cc1)C1CCS(=O)(=O)C1 (stereo not given)	RECQ1 inh-1 inconclusive | RECQ1 inh-2 inactive
Cc1cc2nc3c(=O)[nH]c(=O)nc-3n(C)c2cc1C=O	RECQ1 inh-1 3.2µM, BLM helicase inh 16µM (no result: L3MBTL1 inh, KDM4E inh) | RECQ1 conf active | ADP FP counter 6.3µM
O=C(O)CC/C(=N/NC(=O)c1cn(-c2ccccc2)nc1-c1ccccc1)C(=O)O	none | RECQ1 conf inactive | ADP FP counter inactive
CN(C)c1ccc(-c2nc(NC3CCNCC3)c3ccccc3n2)cc1	KDM4E inh inconclusive, RECQ1 inh-1 inconclusive, BLM helicase inh inconclusive, APEX1 inh inconclusive (no result: L3MBTL1 inh) | RECQ1 inh-2 20µM
C[C@H]1C(O)[C@@]23CCC4C5(C=[N+](CCO)C[C@]4(C)CCC5)C2C[C@@H]1C3 (stereo not given in full)	none (no result: L3MBTL1 inh)
CS(=O)(=O)N1CCC[C@@]2(CCN(c3ccccc3)C2)C1	none (no result: L3MBTL1 inh, KDM4E inh, TDP1 inh)
Nc1nn2cc(-c3ccc(Br)cc3)nc2c2ccccc12	KDM4E inh inconclusive, RECQ1 inh-1 inconclusive (no result: L3MBTL1 inh) | RECQ1 inh-2 inconclusive
O=c1[nH]c2cc3c(cc2cc1CN(Cc1cccs1)Cc1nnnn1Cc1ccco1)OCCO3	L3MBTL1 inh inconclusive, KDM4E inh inconclusive, RECQ1 inh-1 inconclusive, APEX1 inh 40µM | RECQ1 inh-2 inactive
CC(=O)Oc1ccc(N2C(=O)C3C(C2=O)C(C(=O)c2ccc(Cl)cc2)N2CCCC32)cc1 (stereo not given)	KDM4E inh inconclusive
Cc1cccc(N=C2NC(=O)/C(=C/c3cccn3C)S2)c1C	none (no result: TDP1 inh)
COc1cccc(/C=C2/C(=O)NN(c3ccccc3)C2=O)c1	none (no result: L3MBTL1 inh, KDM4E inh, RECQ1 inh-1, TDP1 inh)
N=C1/C(=C\c2ccc(SCc3ccccc3)o2)C(=O)N=C2SC(CC(=O)N3CCOCC3)=NN12	KDM4E inh inconclusive, RECQ1 inh-1 inconclusive (no result: L3MBTL1 inh) | RECQ1 inh-2 inactive
